Pf growth 96h: inhibits malaria parasite growth, 96 h. Potency, µM (titrated, usually from 28.7 µM), for the others: top-dose activity change, negative = inhibition, usual class: inhibitors. P. falciparum luciferase reporter growth, 96 h. 320,000 tested, 6.9% active; note: % is set by controls: 0 for no effect and ±100 for the full control effect
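Two-generation exposure (96 h) targets delayed-death phenotype. Reporter parasites carrying integrated firefly luciferase, in red cells at 2% hematocrit and 0.05% parasitemia final, kept at 37 C, 5% CO2; luminescence loss indicates inhibition.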
Pf growth 48h: inhibits P. falciparum growth in the first generation, 48 h | P. falciparum luciferase growth in erythrocytes, 48 h | Potency, µM (series often up to 28.7 µM), for inactives: top-dose activity change, negative = inhibition, usual class: inhibitors | 310,000 tested, 5.9% active; note: % is set by controls: 0 for no effect and ±100 for the full control effect
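Cell-based growth assay: transgenic P. falciparum expressing firefly luciferase, cultured in red cells within RPMI 1640 containing 0.5% w/v Albumax, 24 mM bicarbonate and gentamycin. A drop in luciferase activity indicates inhibition.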
AMA1 RON2 block: AMA1-RON2 (P. falciparum) interaction inhibition; Potency, µM (doses to about 58.2 µM), without a hit: at the highest dose activity change, negative = inhibition, actives largely listed as inhibitors; 360,000 tested, 0.2% active; AlphaScreen AMA1-biotinylated RON2 peptide binding; AID 720542;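 note: 0% = vehicle wells and -100% = peptide control; nearly all actives have a fitted effect of over 45% in size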
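AMA1 (3D7) with his tag at 25 nM final met compounds first, then biotinylated RON2 peptide at 25 nM; detection used donor plus acceptor beads, 10 µg/mL apiece, read by AlphaScreen after 30 min at room temperature.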
SARS PLP yeast: inhibitors of SARS-CoV papain-like protease in yeast; 330,000 tested, 0.19% active; Potency, µM (doses to about 32.9 µM), inactives show at the top dose activity, positive = growth rescue, most hits filed as activators; S. cerevisiae expressing SARS-CoV PLpro, growth rescue; calls by dose curve; note: 0% is about no effect; nearly all actives have a fitted effect of over 55% in size
An asterisk follows results filed as active; ? = inconclusive; / = no result given; [ ] = remark or other dose. An excerpt weighted towards active compounds, which were near 9.4% of everything screened. Unless noted, calls come from the whole dose curve; as a rule, active = well fitted curve in the direction sought with a large enough effect; inconclusive = small, poorly fitted or top-dose-only effect, or another doubt; inactive = no such curve, though single readings can be large; an effect the other way counts as inactive or inconclusive. Potency is the fitted concentration of half-maximal effect.

SMILES	Pf growth 96h	Pf growth 48h	AMA1 RON2 block	SARS PLP yeast
Fc1ccc(C2c3[nH]c4ccccc4c3CCN2Cc2cccn2-c2ncccn2)cc1 (centres undefined)	18%	-3%	-25%	1%
CCn1c2ccccc2c2cc(CN3CCN(C(=O)c4ccco4)CC3)ccc21	8.3µM*	?	?	4%
COc1ccc(-c2cn(-c3ccc(OC)cc3)c3[n+]2-c2ccccc2CC3)cc1	0.41µM*	1.2µM*	-10%	-3%
Cc1ccccc1C(=O)c1cccn1CC(=O)NCc1ccccc1	1%	28%	-2%	-1%
CC(=O)NCCCC(=O)NC(CCC(=O)OCc1ccccc1)C(=O)OCc1ccccc1 (centres undefined)	39%	-11%	-4%	0%
Cc1cccc2cc(CN(Cc3ccco3)C(c3nnnn3CCc3ccccc3)C(C)C)c(=O)[nH]c12 (centres undefined)	-13%	1.9µM*	-3%	-3%
COc1ccc(N2C(=O)NC(NS(=O)(=O)c3ccc(NC(C)=O)cc3)(C(F)(F)F)C2=O)cc1 (centres undefined)	9.3µM*	0%	-10%	-3%
O=C(NN1C(=O)C2C3C=CC(C3)C2C1=O)c1ccccc1 (centres undefined)	-2%	1%	9%	0%
CN1CCN(Cc2ccc(Sc3ccc(Cl)cc3)c([N+](=O)[O-])c2)CC1	0.17µM*	?	-25%	0%
CCOC(=O)C1CCN(Cc2ccccn2)CC1	10µM*	9%	/	-4%
O=C1N(Cc2cccnc2)C[C@@H]2C[C@@H](c3cccc(OC4CCCC4)c3)N3CCC[C@@]123	42%	8.3µM*	-2%	1%
CCOC(=O)C[N+](C)(C)CCOC1CC2CCC1(C)C2(C)C (centres undefined)	0%	2.1µM*	7%	0%
CCC(CC)C(=O)Nc1c2c(nn1-c1ccc(OC)cc1)CS(=O)(=O)C2	120%	-4%	-2%	-6%
CCOC(=O)c1oc2ccc3c(c2c1C)C(=O)CC1(CCN(C(=O)OCC)CC1)O3	16%	2.6µM*	1%	?
CCOC(=O)c1[nH]c(=S)[nH]c1C	/	/	17%	/
CCCCCCc1cc2cc(/C(N)=N/NC(=O)c3ccncc3)c(=O)oc2cc1O	20%	3.3µM*	127%	2%
Cc1cc(C)nc(Sc2ccc([N+](=O)[O-])cc2[N+](=O)[O-])n1	-14%	5.9µM*	-7%	1%
Cc1ccc(S(=O)(=O)Nc2cccc(CP(=O)(c3ccccc3)c3ccccc3)c2)cc1	9.3µM*	3.3µM*	7%	0%
NC(=S)N=Nc1c(O)[nH]c2cc(F)c(F)cc12	9.3µM*	?	65%	0%
CCc1c(C)sc(NC(=O)C2CCCO2)c1C#N (centres undefined)	34%	50%	3%	13%
N#Cc1cc2c(nc1SCC(O)CS(=O)(=O)Cc1ccc(Cl)cc1)CCCC2 (centres undefined)	?	/	-6%	3%
COC(=O)c1c(-c2cccc3ccccc23)csc1NC(=O)Cc1ccc(OC)c(OC)c1	2.6µM*	/	-10%	-4%
Cc1cc(C)c2ccc(N)nc2c1O	196%	4.1µM*	53%	-5%
Cc1c(C=O)c2ccccc2n1CC(=O)NCc1ccccc1	-5%	?	-10%	2%
Cc1nn(-c2ccccc2)c2sc(C(=O)N(CC(=O)NC3CCCC3)Cc3ccco3)cc12	?	12µM*	-6%	3%
SMILES	Pf growth 96h	Pf growth 48h	AMA1 RON2 block	SARS PLP yeast
CC(C)CC(COCc1cccc(Cl)c1)N1CCN(C(=O)c2ccc(C(F)(F)F)cc2)CCC1=O (centres undefined)	7.4µM*	13µM*	9%	-17%
CCC(=O)c1ccc(N2CCN(C(=O)c3ccccc3F)CC2)c(F)c1	0%	28%	7%	-1%
O=C(C1CCN(S(=O)(=O)Cc2ccccc2)CC1)N1CCN(c2ncccn2)CC1	?	-8%	?	5%
CC1CN(c2ccc(Oc3ccccc3)cc2)c2nc3c(c(=O)[nH]c(=O)n3C)n2C1 (centres undefined)	75%	-24%	-17%	4%
CCC(=O)NC(=S)Nc1cccc(Cl)c1N1CCCCC1	7.4µM*	12µM*	6%	-1%
COC(=O)c1ccc2c(c1)C(C)(C)C(/C=C/c1ccc(O)cc1)=[N+]2C	5.2µM*	?	?	-13%
COc1ccc(-c2c(C)oc3c(CN4CCCC(C)C4)c(O)ccc3c2=O)cc1OC (centres undefined)	?	?	-1%	1%
CCN(CC(=O)Nc1ccc(OC)cc1)C(=O)Cc1cccs1	3%	3%	7%	-5%
O=C(Cn1nnc2c(cnn2-c2ccc(F)cc2)c1=O)OC1CCCCC1	/	16%	-24%	-3%
Cc1ccc(SCC(=O)OCC(=O)N(CCC#N)c2ccccc2)cc1C	-16%	-13%	14%	4%
CCOc1ccc(-c2nnc(Nc3ccc(OC)c(C(=O)N4CCCCC4)c3)c3ccccc23)cc1	1.2µM*	4.1µM*	-6%	-17%
O=C1C=C(c2cccc(Cl)c2)C[C@@H](c2ccc(Cl)cc2)C1	2.1µM*	3.3µM*	4%	-3%
COC(=O)[C@@]1(Cc2ccc(F)cc2)[C@H]2c3cc(C(=O)N(C)C)n(Cc4ccccc4)c3C[C@H]2CN1C(=O)c1ccccc1	3.3µM*	2.9µM*	-1%	-6%
COc1ccc(NC(=O)CSc2c(C)nn(-c3nnc(C)c(=O)[nH]3)c2C)cc1	12µM*	-13%	37%	-2%
CCOC(=O)c1c(C)n(-c2ccc(C)cc2)c2ccc(OCC(O)CNCCCO)cc12 (centres undefined)	116%	?	-16%	0%
c1ccc(-c2ccc(-c3[nH]ncc3CN3CCC(N4CCSCC4)CC3)cc2)cc1	0%	-27%	-4%	1%
O=C(Nc1ccc(C(=O)N2CCN(c3ccc(Cl)cc3)CC2)cc1)C1=CSCCO1	0%	?	0%	-3%
COc1ccc(CCNC(=O)C(C)n2nc(C)n3c(cc4occc43)c2=O)cc1OC (centres undefined)	13µM*	2%	-6%	10%
CC(=O)Nc1ccc(S(=O)(=O)NC(=O)C23CC4CC(CC(C4)C2)C3)cc1	0.93µM*	/	16%	9%
Cc1ccc(-c2nc3sc4c(c3c(=O)n2N)CCCC4)cc1	7.4µM*	/	3%	-14%
COc1cc2c(cc1OC)C(NC(=O)C(F)(F)F)C/C2=N\O (centres undefined)	13%	13µM*	-15%	3%
CC(C(=O)NC1CCCC1)N1CCN(S(=O)(=O)c2ccc(C(C)(C)C)cc2)CC1 (centres undefined)	1.5µM*	1.5µM*	8%	1%
Cc1ccc([N+](=O)[O-])cc1NC1OC(CO)C(O)C1O (centres undefined)	22%	13%	14%	6%
